Source: PubChem BioAssay (National Center for Advancing Translational Sciences (NCATS))
This excerpt belongs to a sample that is enriched for hits.
IL-1B inflam inh = inflammasome signaling inhibition, IL-1 beta readout | activity change, % at 57.5 µM | hit rate 4.7% among 360,000 | THP-1 LPS/ATP IL-1B secretion, AlphaLISA, 16 h; hits give low values; in the data active means activity change below about -50%; inconclusive means mostly about -30% to -49%
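THP-1 cells pretreated 1 hr with compounds (up to 57.5 uM final), then stimulated with LPS (250 ng/mL final) plus ATP (1.25 mM final); secreted IL-1B measured by AlphaLISA after 16 hr, decreased signal indicating inhibition.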
TDP1 cell CPT = DT40-hTDP1 cell growth loss with CPT; Potency, µM (top dose mostly 46.2 µM), hits mostly inhibitors; hit rate 12% among 420,000; chicken DT40 Tdp1-/-;hTDP1 cells + 20 nM CPT, ATP luminescence, 48 h; further: nearly all actives have a fitted effect of over 55% in size
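Cell growth measured by CellTiter-Glo luminescence after a minimum 48 h, 37 C compound exposure with 20 nM CPT in Tdp1-knockout DT40 cells stably expressing hTDP1, seeded 400/well; qHTS titration format.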
HT1080NT lethal = kills 2HG-producing HT-1080-NT fibrosarcoma cells; HT-1080-NT fibrosarcoma viability, CellTiter-Glo ATP luminescence, 48 h; Potency, µM (doses to about 46.1 µM), most hits filed as cytotoxic; hit rate 1.6% among 360,000;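 further: NT is the 2HG producing partner of a matched IDH1 knockdown line; nearly all actives have a fitted effect of over 55% in size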
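Luminescent CellTiter-Glo readout after 48 hours of compound exposure at 37 degrees C defined viability of HT-1080-NT cells. Activity was normalized to DMSO wells and cell-free media wells; concentration-response curves were fitted and assigned curve classes.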
12-LOX inh = ALOX12 (human) lipoxygenase inhibition; purified 12hLO, xylenol orange hydroperoxide absorbance; Potency, µM (doses to about 108 µM), hits mostly inhibitors; hit rate 1.1% among 580,000; P18054
Target sequence (P18054 whole entry, looked up): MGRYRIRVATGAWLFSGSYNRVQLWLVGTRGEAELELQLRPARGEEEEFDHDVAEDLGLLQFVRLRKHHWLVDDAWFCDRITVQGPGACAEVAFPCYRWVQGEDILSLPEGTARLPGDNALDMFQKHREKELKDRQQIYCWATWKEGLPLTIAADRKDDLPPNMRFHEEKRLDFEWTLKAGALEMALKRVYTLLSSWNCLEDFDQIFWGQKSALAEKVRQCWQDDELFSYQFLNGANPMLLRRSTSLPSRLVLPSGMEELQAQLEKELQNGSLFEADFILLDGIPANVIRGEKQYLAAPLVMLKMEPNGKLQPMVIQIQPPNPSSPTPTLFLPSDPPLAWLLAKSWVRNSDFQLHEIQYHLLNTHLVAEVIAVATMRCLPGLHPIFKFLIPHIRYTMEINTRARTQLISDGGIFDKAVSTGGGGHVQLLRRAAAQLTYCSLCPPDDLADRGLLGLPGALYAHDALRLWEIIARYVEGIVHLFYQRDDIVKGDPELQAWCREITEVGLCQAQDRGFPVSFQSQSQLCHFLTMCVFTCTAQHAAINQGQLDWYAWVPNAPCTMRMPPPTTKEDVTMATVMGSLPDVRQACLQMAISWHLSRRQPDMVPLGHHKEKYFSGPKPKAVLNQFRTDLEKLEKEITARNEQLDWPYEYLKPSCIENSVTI
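Purified human 12hLO at 150 nM in 25 mM Hepes, 0.01% Triton X-100, pH 7.0, preincubated 15 min at room temperature with compound. Reaction started with 40 uM arachidonic acid, 30 min at room temperature. Hydroperoxide measured by Fe-xylenol orange, 573/405 nm absorbance ratio.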
DT40 TDP1 no CPT = qHTS for Inhibitors of human tyrosyl-DNA phosphodiesterase 1 (TDP1): qHTS in cells in absence of CPT; DT40 Tdp1-/- hTDP1 cells, no CPT, ATP luminescence, 48 h; Potency, µM (series often up to 46.2 µM), most hits filed as inhibitors; hit rate 15% among 420,000; further: nearly all actives have a fitted effect of over 55% in size
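Chicken DT40 Tdp1-/- cells complemented with human TDP1, screened without camptothecin (DMSO vehicle only), 400 cells/well. Compounds pin-transferred, cells incubated at 37 °C for at least 48 hr. Growth read as ATP-dependent luminescence (CellTiter-Glo, 30 min at RT).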
HT1080 IDH1KD tx = kills HT-1080 cells with IDH1 knockdown; HT-1080 IDH1 knockdown viability, ATP luminescence, 48 h; Potency, µM (titrated, usually from 46.1 µM), hits mostly cytotoxic; hit rate 2% among 360,000
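Cytotoxicity counter-line: IDH1KD HT-1080, 48 h, CellTiter-Glo. Curves classed by r2, magnitude and activity.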
A number is an active result. Unless noted, the call rests on the fitted dose curve; in most records, active means well fitted curve in the direction sought with a large enough effect; inconclusive means small, poorly fitted or top-dose-only effect, or another doubt; inactive means no such curve, though single readings can be large; an effect the other way counts as inactive or inconclusive.

For CCOC(=O)C1=C(C)N=c2s/c(=C\c3ccc(C(=O)O)cc3)c(=O)n2C1c1ccc(OC)cc1OC (stereo not given) the results were IL-1B inflam inh inactive, TDP1 cell CPT inconclusive, HT1080NT lethal inactive, 12-LOX inh inactive, DT40 TDP1 no CPT inconclusive and HT1080 IDH1KD tx inactive.
`NNC(=O)Cn1c(-c2nonc2N)nc2ccccc21` gave IL-1B inflam inh inactive, TDP1 cell CPT inactive, HT1080NT lethal inactive, 12-LOX inh inactive, DT40 TDP1 no CPT inactive and HT1080 IDH1KD tx inactive.
`Cc1ccccc1OCc1nc(-c2ccc(NC(=O)c3ccc4c(c3)OCO4)cc2)no1` gave IL-1B inflam inh inactive, TDP1 cell CPT inconclusive, HT1080NT lethal 21µM, 12-LOX inh inactive, DT40 TDP1 no CPT 23µM and HT1080 IDH1KD tx 21µM.
For COc1ccc(OC)c(CCNC(=O)c2cc3c(-c4ccccc4F)nn(C)c3s2)c1 the results were TDP1 cell CPT 11.6µM, 12-LOX inh inactive and DT40 TDP1 no CPT 8.2µM.
Cn1c(=O)c2cc(NC(=O)NCc3ccccc3)ccc2n1C/C=C/c1ccccc1 was read as IL-1B inflam inh inactive, TDP1 cell CPT 7.3µM, HT1080NT lethal 8.2µM, 12-LOX inh inconclusive, DT40 TDP1 no CPT 7.3µM and HT1080 IDH1KD tx 8.2µM.
CCC(=O)N1CCc2cc(-c3csc(NC(=O)c4ccco4)n3)ccc21 was read as IL-1B inflam inh inactive, TDP1 cell CPT inconclusive, HT1080NT lethal inconclusive, 12-LOX inh inactive, DT40 TDP1 no CPT 13µM and HT1080 IDH1KD tx inactive.
`O=C1c2c(nc(CNc3ccc(F)cc3)n2Cc2ccccc2)NCCN1Cc1ccccc1` gave 12-LOX inh inactive.
For CCOc1ccc2nc(SCC(=O)NCc3ccc(OC)c(OC)c3)[nH]c2c1 the results were IL-1B inflam inh inactive, TDP1 cell CPT 15µM, HT1080NT lethal inactive, 12-LOX inh inactive, DT40 TDP1 no CPT inconclusive and HT1080 IDH1KD tx inactive.
CCOC(=O)N1CCc2c(sc3c2c(=O)n(-c2ccc(CC)cc2)c(=O)n3Cc2cc(C)ccc2C)C1 was read as TDP1 cell CPT inactive, 12-LOX inh inactive and DT40 TDP1 no CPT inactive.
`Clc1ccc(/C=N/Nc2nnc(Cl)c3ccccc23)cc1` gave IL-1B inflam inh inactive, TDP1 cell CPT inconclusive, HT1080NT lethal inactive, 12-LOX inh inactive, DT40 TDP1 no CPT inconclusive and HT1080 IDH1KD tx inactive.
`S=C(NC1CCCCCC1)NC1CCCC1` gave IL-1B inflam inh inactive, TDP1 cell CPT inconclusive, HT1080NT lethal inactive, 12-LOX inh inactive, DT40 TDP1 no CPT inconclusive and HT1080 IDH1KD tx inactive.
`CN(Cc1ccc(C(C)(C)C)cc1)C(=O)c1ccc2c(=O)n3c(nc2c1)CCC3` gave IL-1B inflam inh inactive, TDP1 cell CPT 21µM, HT1080NT lethal inactive, 12-LOX inh inactive, DT40 TDP1 no CPT 21µM and HT1080 IDH1KD tx inactive.
For O=C1CC2(CCN(CC3CC3)CC2)Oc2ccccc2N1c1ccccc1 the results were 12-LOX inh inactive.
C=CCNCc1ccccc1OCC was read as 12-LOX inh inactive.
For O=C(CCC(=O)n1ncc2c(Cl)cccc21)N1CCC(Cc2nc(C3CCOCC3)no2)CC1 the results were 12-LOX inh inactive.
Screening CC[C@H]1CN(C(=O)Nc2cccc(OC)c2)CC[C@H]1CC(=O)N(C)CC#N returned 12-LOX inh inactive.
`CCCNC(=O)c1cc(Cl)c(NC(=O)C2=CSCCO2)cc1OC` gave IL-1B inflam inh inconclusive, TDP1 cell CPT inconclusive, HT1080NT lethal inconclusive, 12-LOX inh inactive, DT40 TDP1 no CPT inconclusive and HT1080 IDH1KD tx inactive.
COC(=O)c1c(F)c(F)c(Oc2ccc(C(C)=O)cc2)c(F)c1F was read as 12-LOX inh inactive.
`Cc1ccc(CNC(=O)c2cnn3c(C)c(Cc4c(F)cccc4Cl)c(C)nc23)cc1` gave TDP1 cell CPT 14.6µM, 12-LOX inh inactive and DT40 TDP1 no CPT inconclusive.
Screening Cc1ccc(C(=O)N2CCC(N3C(=O)C(OCC4CC4)C34CCOCC4)CC2)cn1 (stereo not given) returned 12-LOX inh inactive.
For CCc1ccc(-c2nc(C)c(C(=O)N3CCN(Cc4ccc(C#N)cc4)CC3)s2)cc1 the results were 12-LOX inh inactive.
For CCOc1ccc(C(=O)Nc2cc(-c3nc4ccccc4[nH]3)ccc2C)cc1[N+](=O)[O-] the results were IL-1B inflam inh -50, TDP1 cell CPT inconclusive, HT1080NT lethal inactive, 12-LOX inh inconclusive, DT40 TDP1 no CPT inconclusive and HT1080 IDH1KD tx inactive.
COc1ccc(-c2nc(C)ncc2-c2ccc(Cl)cc2)c(O)c1 was read as IL-1B inflam inh inactive, TDP1 cell CPT 15µM, HT1080NT lethal inactive, 12-LOX inh inactive, DT40 TDP1 no CPT inactive and HT1080 IDH1KD tx inactive.
For Cc1ccn2cc(-c3ccc(C)c(NS(=O)(=O)c4ccc(Cl)cc4)c3)nc2c1 the results were TDP1 cell CPT 23µM, 12-LOX inh inactive and DT40 TDP1 no CPT 21µM.
CNC(=O)c1c(NC(=O)Cc2coc3ccc(C)cc23)sc2c1CCCC2 was read as TDP1 cell CPT inconclusive, 12-LOX inh inactive and DT40 TDP1 no CPT 18µM.
Cc1ccc2nc(-c3cccc(NS(C)(=O)=O)c3)cc(-c3ccccc3)c2c1 was read as IL-1B inflam inh -100.5, TDP1 cell CPT inconclusive, HT1080NT lethal inactive, 12-LOX inh inactive, DT40 TDP1 no CPT inconclusive and HT1080 IDH1KD tx inactive.
`Cc1sc2ncnc(N3CCC(C(=O)N(C)CC(=O)Nc4cccc(F)c4)CC3)c2c1C` gave IL-1B inflam inh inconclusive, TDP1 cell CPT 9.2µM, HT1080NT lethal inconclusive, 12-LOX inh inactive, DT40 TDP1 no CPT 13µM and HT1080 IDH1KD tx inconclusive.
`CCCOc1ccc(C2C(C(=O)c3ccc(C)o3)=C(O)C(=O)N2Cc2ccco2)cc1` (stereo not given) gave IL-1B inflam inh inactive, TDP1 cell CPT inconclusive, HT1080NT lethal inactive, 12-LOX inh inconclusive, DT40 TDP1 no CPT inconclusive and HT1080 IDH1KD tx inactive.
`CN1/C(=C\C(=O)CN2CCN(C(c3ccccc3)c3ccccc3)CC2)C(C)(C)c2ccccc21` gave 12-LOX inh 10µM.
`CCc1nnc(NC(=O)c2ccc(S(=O)(=O)N3CCCC(C)C3)cc2)s1` (stereo not given) gave IL-1B inflam inh inactive, TDP1 cell CPT inactive, HT1080NT lethal inactive, 12-LOX inh inactive, DT40 TDP1 no CPT inactive and HT1080 IDH1KD tx inactive.
CCOC(=O)c1cc2cc(OC)ccc2n1C1CCN(CCc2ccccc2)CC1 was read as IL-1B inflam inh inactive, TDP1 cell CPT inconclusive, HT1080NT lethal inconclusive, 12-LOX inh inactive, DT40 TDP1 no CPT inconclusive and HT1080 IDH1KD tx 18µM.
O=C(CSc1nnc(C2CC2)n1C1CC1)c1c[nH]c(C(=O)N2CCCC2)c1 was read as 12-LOX inh inactive.
